Results published in PubChem BioAssay (Tox21).
Values joined by “and” are separate entries in the source; they are usually repeats but may differ in a detail not shown here. Identical values can stand only once. Results filed as inconclusive are left out. Active and inactive are the calls of the source. Unless noted, calls follow the shape of the dose curve; as a rule, active = well fitted curve in the direction sought with a large enough effect in the repeat runs; inconclusive = weak or mixed curves; inactive = no such curve, though single readings can be large; an effect the other way counts as inactive or inconclusive. Positions of bridges follow the written chain, without caps; N, C: chain ends. Non-standard residues stand in square brackets, D forms with d. Residues, ends and D or L forms follow the SMILES beside them. pGlu = O=C1CC[C@@H](C(=O)O)N1; Orn = NCCC[C@H](N)C(=O)O; Thz = O=C(O)[C@@H]1CSCN1; Mpa = O=C(O)CCS

Tests used:
[1] = qHTS assay to identify small molecule antagonists of the glucocorticoid receptor (GR) signaling pathway - cell viability counter screen (AID 720693); also: nearly all actives have a fitted effect of over 55% in size; also: potency is read from the fitted curve at half-maximal effect
[2] = qHTS assay for identifying genotoxic compounds that show differential cytotoxicity against isogenic chicken DT40 cell lines with known DNA damage response pathways - wild type cell line (AID 743012); also: nearly all actives have a fitted effect of over 60% in size; also: potency is read from the fitted curve at half-maximal effect
Outline: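 Endpoint: CellTiter-Glo luminescence, 30 min RT. Cells: wild type DT40, 300/well. Exposure: compounds in DMSO, 40 h, 37 C/5% CO2, after ~0.5 h pre-incubation.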

[3] = qHTS assay for identifying genotoxic compounds that show differential cytotoxicity against isogenic chicken DT40 cell lines with known DNA damage response pathways - Rev3 mutant cell line (AID 743014); also: nearly all actives have a fitted effect of over 55% in size; also: potency is read from the fitted curve at half-maximal effect
[4] = qHTS assay for identifying genotoxic compounds that show differential cytotoxicity against isogenic chicken DT40 cell lines with known DNA damage response pathways - Rad54/Ku70 mutant cell line (AID 743015); also: nearly all actives have a fitted effect of over 60% in size; also: potency is read from the fitted curve at half-maximal effect
[5] = qHTS assay to identify small molecule antagonists of the androgen receptor (AR) signaling pathway - cell viability counter screen (AID 743033; also: nearly all actives have a fitted effect of over 45% in size; also: potency is read from the fitted curve at half-maximal effect)
[6] = molecular target: Androgen receptor (Homo sapiens) (UniProt P10275); experiment: qHTS assay to identify small molecule antagonists of the androgen receptor (AR) signaling pathway (AID 743035; active = well fitted inhibition curve with a large enough effect in the signal ratio in the repeat runs, not every such curve was filed as active; the % refers to the signal ratio; also: potency is read from the fitted curve at half-maximal effect)
Outline: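 R1881 agonist challenge of a HEK293 UAS-beta-lactamase AR reporter line in the presence of compound (16 h, 37C); signal taken as FRET fluorescence after 2 h with LiveBLAzer B/G substrate at room temperature.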

[7] = molecular target: Androgen receptor (Homo sapiens) (UniProt P10275); experiment: qHTS assay to identify small molecule agonists of the androgen receptor (AR) signaling pathway (AID 743036; active = well fitted activation curve with a large enough effect in the signal ratio in the repeat runs, with a control signal flat, not every such curve was filed as active; the % refers to the signal ratio; also: potency is read from the fitted curve at half-maximal effect)
Outline: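 Beta-lactamase under UAS control, stably integrated in HEK293 GripTite cells, reports receptor activation. After 16 h compound treatment, cells received FRET substrate for 2 h at room temperature before fluorescence reading.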

[8] = molecular target: Androgen receptor (Homo sapiens) (UniProt P10275); experiment: qHTS assay to identify small molecule agonists of the androgen receptor (AR) signaling pathway using the MDA cell line (AID 743040; also: nearly all actives have a fitted effect of over 20% in size; also: potency is read from the fitted curve at half-maximal effect)
Outline: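 Stable MMTV-luciferase reporter in MDA-kb2 cells; note the promoter carries GR as well as AR response elements. 16 h compound treatment, 37C, 0% CO2; ONE-Glo luminescence endpoint.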

[9] = qHTS assay to identify small molecule antagonists of the androgen receptor (AR) signaling pathway using the MDA cell line - cell viability counter screen (AID 743041; also: nearly all actives have a fitted effect of over 45% in size)
Outline: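 Using the breast carcinoma line MDA-kb2 AR-luc, test chemicals were co-incubated with R1881 for 16 h; CellTiter-Fluor reagent, added at 15.5 h, provided a fluorescence measure of live cells.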

[10] = molecular target: Androgen receptor (Homo sapiens) (UniProt P10275); experiment: qHTS assay to identify small molecule antagonists of the androgen receptor (AR) signaling pathway using the MDA cell line (AID 743042; also: nearly all actives have a fitted effect of over 55% in size)
Outline: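 Antagonist mode: compounds plus R1881 agonist added to MDA-kb2 AR-luc cells, incubated 16 h at 37C. Luciferase reporter luminescence quantified, with multiplexed CellTiter-Fluor readout for cell viability.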

Measured: Potency

Androgen receptor (Homo sapiens), sequence (P10275 whole entry, looked up): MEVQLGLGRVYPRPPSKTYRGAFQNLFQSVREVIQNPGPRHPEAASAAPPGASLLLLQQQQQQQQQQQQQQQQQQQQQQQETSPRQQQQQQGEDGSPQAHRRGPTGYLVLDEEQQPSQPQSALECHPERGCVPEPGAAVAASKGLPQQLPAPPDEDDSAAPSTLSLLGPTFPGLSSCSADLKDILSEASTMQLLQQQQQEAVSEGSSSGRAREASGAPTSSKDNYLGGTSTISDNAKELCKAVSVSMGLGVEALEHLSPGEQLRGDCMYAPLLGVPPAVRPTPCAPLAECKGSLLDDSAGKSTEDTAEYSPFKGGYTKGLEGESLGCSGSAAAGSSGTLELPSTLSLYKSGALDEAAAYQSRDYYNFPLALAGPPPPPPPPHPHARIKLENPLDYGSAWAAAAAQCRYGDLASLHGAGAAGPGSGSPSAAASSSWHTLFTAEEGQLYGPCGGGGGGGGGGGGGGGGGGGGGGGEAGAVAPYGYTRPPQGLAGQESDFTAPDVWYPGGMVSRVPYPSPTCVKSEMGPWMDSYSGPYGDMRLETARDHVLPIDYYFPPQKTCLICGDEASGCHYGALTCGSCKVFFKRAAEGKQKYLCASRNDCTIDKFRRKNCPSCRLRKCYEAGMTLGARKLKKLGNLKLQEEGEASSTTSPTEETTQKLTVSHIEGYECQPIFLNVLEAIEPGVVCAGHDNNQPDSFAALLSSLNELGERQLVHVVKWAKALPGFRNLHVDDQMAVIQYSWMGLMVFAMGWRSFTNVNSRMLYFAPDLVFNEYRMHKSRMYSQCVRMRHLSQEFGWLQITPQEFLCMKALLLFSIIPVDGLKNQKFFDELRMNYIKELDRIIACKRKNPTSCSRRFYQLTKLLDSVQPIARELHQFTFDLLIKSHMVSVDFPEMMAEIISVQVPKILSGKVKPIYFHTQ

O=C(Cc1cccs1)N[C@@H]1C(=O)N2C(C(=O)[O-])=C(C[n+]3ccccc3)CS[C@H]12
inactive: all assays above

Nc1ccn(C[C@@H](CO)OCP(=O)(O)O)c(=O)n1
inactive: all assays above

CCN(CC)CCC(=O)N1c2ccccc2Sc2ccc(Cl)cc21
inactive: [1] | [5]
active: [2] 8.41 µM | [3] 10.6 µM | [4] 11.9 µM

C[C@H]1[C@@H](OC(=O)CCC(=O)O)O[C@@H]2OC3(C)CC[C@H]4[C@H](C)CC[C@@H]1[C@@]24OO3
inactive: [1] | [5]
active: [2] 0.188 µM | [3] 0.188 µM | [4] 0.119 µM

CCN(CC)CCC(=O)N1c2ccccc2Sc2ccc(C(F)(F)F)cc21
active: [2] 5.96 µM | [3] 10.6 µM | [4] 8.41 µM
inactive: [1] | [5]

CC[N+](C)(C)Cc1ccccc1Br
not listed: [7]
inactive: all other assays above

S=C=Nc1ccc(N=C=S)cc1
inactive: [1] | [2] | [3] | [4] | [5]

CCOC(=O)[C@@H](N)CS
inactive: [1] | [2] | [3] | [4] | [5]

N[C@@H](C(=O)N[C@@H]1C(=O)N2C(C(=O)O)=C(CSc3cn[nH]n3)CS[C@H]12)c1ccc(O)cc1
inactive: all assays above

CC(=C\c1ccccc1)/C=C1/SC(=S)N(CC(=O)O)C1=O
inactive: [1] | [2] | [3] | [4]

CC[C@@]1(O)C[C@H](O[C@H]2C[C@H](N(C)C)[C@H](O[C@H]3C[C@H](O)[C@H](O[C@H]4CCC(=O)[C@H](C)O4)[C@H](C)O3)[C@H](C)O2)c2c(cc3c(c2O)C(=O)c2c(O)cccc2C3=O)[C@H]1C(=O)OC
active: [1] 2.39 µM | [2] 0.0531 µM | [3] 0.0531 µM | [4] 0.0422 µM

COC(=O)C1=C(C)NC(C)=C(C(=O)O[C@H]2CCN(Cc3ccccc3)C2)[C@H]1c1cccc([N+](=O)[O-])c1
inactive: [1] | [5] | [8]
active: [2] 10.6 µM | [3] 18.8 µM | [4] 13.3 µM | [6] 26.8 µM

CN(C)CCC=C1c2ccccc2C(C)(C)c2ccccc21
active: [2] 9.44 µM | [3] 13.3 µM | [4] 13.3 µM
inactive: [1]

CC(=O)O[C@H]1C(=O)[C@@]2(C)[C@H]([C@H](OC(=O)c3ccccc3)[C@]3(O)C[C@H](OC(=O)[C@H](O)[C@@H](NC(=O)c4ccccc4)c4ccccc4)C(C)=C1C3(C)C)[C@]1(OC(C)=O)CO[C@@H]1C[C@@H]2O
inactive: [1] | [8] | [9] | [10]
active: [2] 0.0106 µM | [3] 0.0094 µM | [4] 0.0133 µM | [5] 0.952 µM | [6] 0.0169 µM

CC(C)(C)C1(O)CCN2CC3c4ccccc4CCc4cccc(c43)C2C1 (stereo unspecified)
inactive: [1] | [5]
active: [2] 9.44 µM | [3] 11.9 µM | [4] 11.9 µM

Clc1cc(Cl)c(OCC#CI)cc1Cl
active: [2] 1.68 µM | [3] 2.98 µM | [4] 2.66 µM
inactive: [1]

CS(=O)(=O)OCC(O)C(O)COS(C)(=O)=O (stereo unspecified)
active: [2] 8.41 µM | [3] 1.33 µM | [4] 23.7 µM
inactive: all other assays above

O=C(O)C1=C(CSc2nnnn2CS(=O)(=O)O)CS[C@@H]2[C@H](NC(=O)[C@H](O)c3ccccc3)C(=O)N12
active: [8] 26.6 µM
inactive: all other assays above

O=C[C@H](O)[C@@H](O)[C@H](O[C@H]1O[C@H](CO)[C@@H](O[C@H]2O[C@H](CO)[C@@H](O)[C@H](O)[C@H]2O)[C@H](O)[C@H]1O)[C@H](O)CO
active: [7] 7.56 µM | [8] 1.68 µM
inactive: all other assays above

CCC(Cc1c(I)cc(I)c(O)c1I)C(=O)O (stereo unspecified)
inactive: all assays above

CC(C)CCCC(C)NC(C)C (stereo unspecified)
inactive: all assays above

O=C(O)c1nc(=O)[nH]c(=O)[nH]1
inactive: all assays above

CCC(CN)CC(C)CCNCC(O)CNCC(C)CC(CC)CN (stereo unspecified)
inactive: all assays above

NC(=O)Oc1ccc(Cc2ccccc2)cc1
inactive: [1] | [2] | [3] | [4] | [5]

CCCCOC(=O)C(=O)Nc1cccc(-c2nn[nH]n2)c1
inactive: all assays above

O=C(/C=C/c1cccc(F)c1)NC1CC1
inactive: [1] | [2] | [3] | [4] | [5]

CN1CCCC(CN2c3ccccc3Sc3ccccc32)C1 (stereo unspecified)
active: [2] 7.5 µM | [3] 8.41 µM | [4] 9.44 µM
inactive: [1] | [5]

NCCCC[C@H](N)C(=O)O
inactive: all assays above

CC1(C)S[C@@H]2[C@H](NC(=O)C3(N)CCCCC3)C(=O)N2[C@H]1C(=O)O
inactive: all assays above

C#C[C@]1(O)CC[C@H]2[C@@H]3CCC4=C/C(=N/O)CC[C@@H]4[C@H]3CC[C@@]21CC
active: [2] 16.8 µM | [3] 23.7 µM | [4] 21.1 µM | [6] 26.8 µM | [8] 0.0335 µM
inactive: [1] | [5]

O=C1CC[C@@H](C(=O)N2CSC[C@H]2C(=O)O)N1 ([pGlu]-[Thz]-OH)
not listed: [8]
inactive: all other assays above

CCC(C)[C@H]1O[C@]2(C=C[C@@H]1C)C[C@@H]1C[C@@H](C/C=C(\C)[C@@H](O[C@H]3C[C@H](OC)[C@@H](O[C@H]4C[C@H](OC)[C@H](NC(C)=O)[C@H](C)O4)[C@H](C)O3)[C@@H](C)/C=C/C=C3\CO[C@@H]4[C@H](O)C(C)=C[C@@H](C(=O)O1)[C@]34O)O2 (stereo partly specified)
inactive: [5]
active: [1] 7.56 µM and 19 µM | [2] 841 nM and 1.68 µM | [3] 1.33 µM and 2.98 µM | [4] 1.68 µM and 3.35 µM

CCOc1ccc(C[C@H]2NC(=O)CCSSC[C@@H](C(=O)N3CCC[C@H]3C(=O)N[C@@H](CCCN)C(=O)NCC(N)=O)NC(=O)[C@H](CC(N)=O)NC(=O)[C@H]([C@@H](C)O)NC(=O)[C@H]([C@@H](C)CC)NC2=O)cc1 ([Mpa][dY](Et)ITNCP[Orn]G-NH2; disulfide 1-6)
inactive: all assays above

CN1CC(O)c2cc(N=NC(N)=O)c(O)cc21 (stereo unspecified)
inactive: [1] | [2] | [3] | [4] | [5]

CCOC(=O)COc1ccc2c(C)c(CCN(CC)CC)c(=O)oc2c1
inactive: all assays above

CC(C)CCC[C@@H](C)[C@H]1CC(=O)C2=C3CC[C@H]4C[C@@H](O)CC[C@]4(C)[C@H]3CC[C@@]21C
active: [2] 0.596 µM | [3] 0.298 µM | [4] 0.841 µM
inactive: all other assays above

C[Se]CCC(N)C(=O)O (stereo unspecified)
inactive: [1] | [2] | [3] | [4] | [5]

S=C1SCN(Cc2ccccc2)CN1Cc1ccccc1
inactive: [1] | [5]
active: [2] 10.6 µM | [3] 13.3 µM | [4] 13.3 µM

CC(C)(C)c1ccc(CN2CCN(C(c3ccccc3)c3ccc(Cl)cc3)CC2)cc1 (stereo unspecified)
active: [2] 5.31 µM | [3] 4.22 µM | [4] 8.41 µM
not listed: [6]
inactive: all other assays above
